# Measurements reported in PubChem BioAssay.
# Active and inactive are the calls of the source.
# What was measured:
# [1] = test system: Plasmodium falciparum Sir2 (PF13_0152, Sir2A); test: Plasmodium falciparum Sir2A binding compounds – biochemical, small-molecule microarray, 635 nm fluorescence, primary screen (AID 1098); conditions: fluorescence 635 nm, higher = more signal;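 also: score merges spot fluorescence intensity with its signal-to-noise ratio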
# [2] = probe aDKK1 binding to arrayed compounds – biochemical, biotinylated probe, 635/667 nm fluorescence, primary screen (AID 1099); conditions: small-molecule microarray, higher = more signal;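 also: score merges 667nm spot fluorescence with signal to noise across triplicate slides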
# [3] = probe aCHRDL2 binding to arrayed compounds – biochemical, biotinylated probe, 635/667 nm fluorescence, primary screen (AID 1100); conditions: small-molecule microarray, higher = more signal
# [4] = change in splice reporter luminescence, either direction, cell-based, HEK293, spliceosome inhibition project, primary screen (AID 1101); conditions: HEK293 splicing luciferase reporter, 24 h, higher = more signal, called active from +8 up or from −8 down;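 also: HEK293 cells carrying a splicing-competent luciferase reporter gene; test concentration not given here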
# [5] = biological target: Fibroblast growth factor 10 (Homo sapiens) (UniProt O15520); test: compounds binding fibroblast growth factor 10 – biochemical, small-molecule microarray, 635 nm fluorescence, primary screen (AID 1102); conditions: FGF10 binding, fluorescence 635 nm, higher = more signal
# [6] = test system: glycogen synthase kinase-3 (GSK3A per assay name; protocol says GSK3B); test: compounds binding glycogen synthase kinase-3 – biochemical, small-molecule microarray, 635 nm fluorescence, GSK3A, primary screen (AID 1103); conditions: fluorescence 635 nm, higher = more signal; also: the record names both GSK3A and GSK3B
# [7] = biological target: Epidermal growth factor receptor (Homo sapiens) (UniProt P00533); test: compounds binding epidermal growth factor receptor – biochemical, small-molecule microarray, 635 nm fluorescence, primary screen (AID 1104); conditions: EGFR binding, higher = more signal;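 also: score merges 667 nm emission intensity with spot signal to noise over triplicate slides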
# [8] = biological target: Follistatin-related protein 3 (Homo sapiens) (UniProt O95633); test: compounds binding follistatin-related protein 3 – biochemical, small-molecule microarray, 635 nm fluorescence, primary screen (AID 1105); conditions: FSTL3 binding, higher = more signal;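 also: score merges emission near 667 nm and signal to noise per printed spot across three slides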
# [9] = biological target: Dickkopf-related protein 1 (Homo sapiens) (UniProt O94907); test: small molecules binding DKK1 protein – biochemical, small-molecule microarray, 635 nm fluorescence scan, primary screen (AID 1106); conditions: higher = more signal;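 also: score merges emission near 667 nm with signal to noise over three replicate slides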
# [10] = test system: Inhibin beta A chain (activin A); test: small molecules binding activin A – biochemical, small-molecule microarray, 635 nm fluorescence scan, primary screen (AID 1107); conditions: INHBA, higher = more signal;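 also: mouse activin A protein probed at 4.33 µg/mL on printed slides; score merges bound-protein fluorescence near 667 nm with spot signal-to-noise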
# [11] = test system: Human papillomavirus type 1a protein E7 (residues 44-93); test: small molecules binding HPV E7 44-93 – biochemical, small-molecule microarray, residues 44-93, 635 nm fluorescence, primary screen (AID 1108); conditions: fluorescence 635 nm, higher = more signal;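 also: E7 fragment applied at 1 µg/mL in TBST for 1 h at 4 C; score combines spot fluorescence with its signal to noise ratio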
# [12] = hepatitis C replication reporter changes, two-sided – Huh7 cells, luciferase reporter, HCV replication inhibitor project, primary screen (AID 1109); conditions: Huh7 HCV replicon luciferase reporter, 48 h; higher = more signal;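 also: huh7 hepatoma cells harbouring a luciferase neomycin HCV replicon reporter; luciferase luminescence as measure of HCV replicon replication; test concentration not given here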
# [13] = biological target: Left-right determination factor 2 (Homo sapiens) (UniProt O00292); test: small molecules binding LEFTY2 protein – biochemical, small-molecule microarray, 635 nm fluorescence scan, primary screen (AID 1110); conditions: higher = more signal
# [14] = biological target: Calmodulin-1 (Homo sapiens) (UniProt P0DP23); test: small molecules binding calmodulin-1 with EGTA – biochemical, small-molecule microarray, Cy5-labelled CALM1, profiling panel (AID 1111); conditions: Cy5-CALM1 binding fluorescence, higher = more signal;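 also: labelled calmodulin applied in Tris saline Tween buffer holding calcium plus EGTA and DTT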
# [15] = biological target: Calmodulin-1 (Homo sapiens) (UniProt P0DP23); test: small molecules binding Ca-loaded calmodulin-1 – biochemical, small-molecule microarray, Cy5-labelled CALM1, plus calcium, artefact control for SMM control-protein annotation, profiling panel (AID 1112); conditions: Cy5-CALM1 binding fluorescence, higher = more signal;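 also: score merges spot fluorescence with signal to noise from triplicate slides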
# [16] = probe aWnt5a binding to arrayed compounds – biochemical, biotinylated probe, 635/667 nm fluorescence, primary screen (AID 1113); conditions: small-molecule microarray, higher = more signal;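 also: score merges 667 nm fluorescence intensity with signal-to-noise per printed feature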
# [17] = probe aShh binding to arrayed compounds – biochemical, biotinylated probe, 635/667 nm fluorescence, primary screen (AID 1114); conditions: small-molecule microarray, higher = more signal;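 also: probe is biotin-labelled aShh protein from a stem cell growth factor screen; measures binding of labelled protein to compounds printed on the slide; score merges feature fluorescence at 667 nm with signal-to-noise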
# [18] = probe aNog binding to arrayed compounds – biochemical, biotinylated probe, 635/667 nm fluorescence, primary screen (AID 1115); conditions: small-molecule microarray, higher = more signal;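 also: probe is biotinylated aNog protein used at 0.15 µg/mL for 1 h at 4 C; z-score combines 667 nm fluorescence of each spot with its signal to noise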
# [19] = biological target: Torsin-1A-interacting protein 1 (Homo sapiens) (UniProt Q5JTV8); test: compound microarray binding of lysate hLAP1 – cell lysate, small-molecule microarray, COS7 lysate, 635/667 nm fluorescence, primary screen (AID 1116); conditions: 635 nm fluorescence, higher = more signal
# [20] = biological target: Alpha-bungarotoxin (Bungarus multicinctus) (UniProt P60615); test: compounds binding labelled alpha-BTX control protein – biochemical, small-molecule microarray, Alexa647 label, 635/667 nm fluorescence, artefact control for SMM control protein annotation, profiling panel (AID 1117); conditions: alpha-BTX-A647 binding fluorescence, higher = more signal
# Chain of Alpha-bungarotoxin (Bungarus multicinctus) (P60615 whole entry, looked up): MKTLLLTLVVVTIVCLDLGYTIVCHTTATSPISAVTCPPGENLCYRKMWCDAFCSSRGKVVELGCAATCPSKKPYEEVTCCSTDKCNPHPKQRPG
# Chain of Left-right determination factor 2 (Homo sapiens) (O00292 whole entry, looked up): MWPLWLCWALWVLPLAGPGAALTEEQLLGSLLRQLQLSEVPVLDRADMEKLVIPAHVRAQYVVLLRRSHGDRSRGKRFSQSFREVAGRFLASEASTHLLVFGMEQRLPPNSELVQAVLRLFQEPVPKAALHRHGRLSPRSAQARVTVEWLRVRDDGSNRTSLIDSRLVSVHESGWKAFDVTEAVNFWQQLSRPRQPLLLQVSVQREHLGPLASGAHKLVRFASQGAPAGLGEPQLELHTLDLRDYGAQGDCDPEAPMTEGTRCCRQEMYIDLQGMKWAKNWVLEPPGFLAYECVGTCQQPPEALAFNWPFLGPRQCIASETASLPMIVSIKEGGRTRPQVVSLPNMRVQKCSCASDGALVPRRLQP
# Chain of Fibroblast growth factor 10 (Homo sapiens) (O15520 whole entry, looked up): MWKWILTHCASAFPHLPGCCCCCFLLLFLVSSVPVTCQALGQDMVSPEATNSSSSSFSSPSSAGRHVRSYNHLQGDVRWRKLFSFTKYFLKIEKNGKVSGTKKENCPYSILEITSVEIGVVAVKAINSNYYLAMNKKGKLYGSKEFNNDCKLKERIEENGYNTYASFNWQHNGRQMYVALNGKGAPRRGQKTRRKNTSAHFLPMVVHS
# Chain of Follistatin-related protein 3 (Homo sapiens) (O95633 whole entry, looked up): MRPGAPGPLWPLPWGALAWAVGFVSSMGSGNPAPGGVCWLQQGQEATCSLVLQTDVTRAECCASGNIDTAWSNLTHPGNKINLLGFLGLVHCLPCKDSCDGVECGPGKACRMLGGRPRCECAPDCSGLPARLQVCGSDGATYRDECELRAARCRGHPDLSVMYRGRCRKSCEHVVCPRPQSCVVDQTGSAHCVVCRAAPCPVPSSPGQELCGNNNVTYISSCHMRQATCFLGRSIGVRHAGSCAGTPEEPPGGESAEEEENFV
# Chain of Dickkopf-related protein 1 (Homo sapiens) (O94907 whole entry, looked up): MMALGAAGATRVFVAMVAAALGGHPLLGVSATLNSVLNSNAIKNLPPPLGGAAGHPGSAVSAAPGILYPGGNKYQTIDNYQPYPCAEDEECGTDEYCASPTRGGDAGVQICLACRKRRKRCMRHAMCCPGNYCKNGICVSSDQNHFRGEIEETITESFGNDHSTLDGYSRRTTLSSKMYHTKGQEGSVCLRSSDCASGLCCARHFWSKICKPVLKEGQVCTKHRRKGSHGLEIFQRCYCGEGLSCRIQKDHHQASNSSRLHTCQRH
# Chain of Torsin-1A-interacting protein 1 (Homo sapiens) (Q5JTV8 whole entry, looked up): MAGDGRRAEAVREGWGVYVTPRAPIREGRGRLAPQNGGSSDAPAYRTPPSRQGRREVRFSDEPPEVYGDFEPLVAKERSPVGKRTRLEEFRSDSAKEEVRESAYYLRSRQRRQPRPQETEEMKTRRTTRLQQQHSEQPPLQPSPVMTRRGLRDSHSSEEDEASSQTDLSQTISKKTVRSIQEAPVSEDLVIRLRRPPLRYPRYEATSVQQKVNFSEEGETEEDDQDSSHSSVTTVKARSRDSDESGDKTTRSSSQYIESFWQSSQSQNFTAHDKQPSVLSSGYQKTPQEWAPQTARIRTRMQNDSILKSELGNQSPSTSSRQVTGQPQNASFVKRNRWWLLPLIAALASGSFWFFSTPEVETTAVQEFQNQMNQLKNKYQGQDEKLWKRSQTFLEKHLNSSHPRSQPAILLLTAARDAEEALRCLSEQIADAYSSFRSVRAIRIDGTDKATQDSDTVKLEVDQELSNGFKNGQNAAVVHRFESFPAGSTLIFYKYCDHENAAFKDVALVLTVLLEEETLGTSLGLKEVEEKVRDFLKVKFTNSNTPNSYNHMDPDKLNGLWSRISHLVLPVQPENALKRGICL
# Chain of Epidermal growth factor receptor (Homo sapiens) (P00533 whole entry, looked up): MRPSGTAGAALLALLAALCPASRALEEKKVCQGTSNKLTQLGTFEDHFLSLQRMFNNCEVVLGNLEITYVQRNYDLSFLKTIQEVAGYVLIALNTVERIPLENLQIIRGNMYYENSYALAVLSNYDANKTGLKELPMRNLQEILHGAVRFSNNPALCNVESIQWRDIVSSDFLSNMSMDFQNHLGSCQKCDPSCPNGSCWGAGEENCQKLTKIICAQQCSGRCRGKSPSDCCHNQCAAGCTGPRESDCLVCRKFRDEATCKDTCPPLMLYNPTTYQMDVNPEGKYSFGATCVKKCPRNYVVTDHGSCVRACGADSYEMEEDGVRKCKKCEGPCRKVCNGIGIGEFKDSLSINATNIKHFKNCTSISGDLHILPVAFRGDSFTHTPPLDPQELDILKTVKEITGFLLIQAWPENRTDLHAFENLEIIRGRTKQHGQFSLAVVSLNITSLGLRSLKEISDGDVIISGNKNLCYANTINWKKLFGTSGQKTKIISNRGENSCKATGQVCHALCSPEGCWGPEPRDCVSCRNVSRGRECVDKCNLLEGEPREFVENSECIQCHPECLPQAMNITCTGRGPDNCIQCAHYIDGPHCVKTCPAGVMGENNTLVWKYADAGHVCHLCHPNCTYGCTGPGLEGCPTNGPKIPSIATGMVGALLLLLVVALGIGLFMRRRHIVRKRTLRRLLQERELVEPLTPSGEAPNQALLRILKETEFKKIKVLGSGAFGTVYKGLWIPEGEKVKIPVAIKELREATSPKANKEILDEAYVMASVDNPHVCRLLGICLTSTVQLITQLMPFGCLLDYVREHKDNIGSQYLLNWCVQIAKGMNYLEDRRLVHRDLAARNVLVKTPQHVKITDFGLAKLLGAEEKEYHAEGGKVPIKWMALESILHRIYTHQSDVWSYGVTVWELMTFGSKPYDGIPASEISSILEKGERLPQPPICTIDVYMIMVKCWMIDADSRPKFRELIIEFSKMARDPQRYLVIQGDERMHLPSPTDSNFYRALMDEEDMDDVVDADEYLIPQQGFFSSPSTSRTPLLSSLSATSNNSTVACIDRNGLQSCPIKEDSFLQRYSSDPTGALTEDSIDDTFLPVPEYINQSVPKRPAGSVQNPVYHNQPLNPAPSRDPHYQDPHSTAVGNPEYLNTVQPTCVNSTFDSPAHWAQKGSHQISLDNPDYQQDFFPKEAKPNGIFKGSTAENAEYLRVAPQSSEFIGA
SMILES,composite z-score [1],composite z-score [2],composite z-score [3],z-score [4],composite z-score [5],composite z-score [6],composite z-score [7],composite z-score [8],composite z-score [9],composite z-score [10],composite z-score [11],z-score [12],composite z-score [13],composite z-score [14],composite z-score [15],composite z-score [16],composite z-score [17],composite z-score [18],composite z-score [19],composite z-score [20]
[N-]=[N+]=NCc1ccccc1C[C@@]1(C(=O)N2CCCCC2)N=C(c2ccc(OCCCO)cc2)O[C@@H]1c1ccccc1,0.884,0.542,0.751,-0.422 (inactive),0.384,0.0635,-0.451,-0.281,-0.849,1.05,0.785,-3.35,-1.01,1.28,0.958,0.0141,-0.325,0.46,2.15,1
C=C(C)C1CCC(C(O)C2C=CC3C(=O)N(C)C(=O)C3N2N2CCCCC2)CC1 (stereo not given),0.925,0.145,0.67,0.929 (inactive),0.853,1.3,1.16,1.35,0.986,1.42,1.44,-0.385,0.67,0.949,0.763,0.048,0.413,0.751,0.555,1.89
CCOC(=O)[C@H]1[C@@H]2C(=O)N3CCC[C@H]3[C@H](O[Si](C(C)C)(C(C)C)C(C)C)[C@H]2C=C2CCN(S(=O)(=O)c3ccc(C)cc3)C[C@H]21,0.779,-0.341,-0.535,-1.73 (inactive),1,0.938,0.586,0.766,0.593,0.141,1.28,-3.6,0.637,0.791,-0.185,-0.0379,0.0815,-0.709,0.694,0.962
C=CC[C@]1(C(=O)O)COC(c2ccc(OCCCO)cc2)=N1,1.58,-0.133,0.568,-0.565 (inactive),-0.0346,0.156,0.0943,0.406,0.117,0.888,0.549,0.183,0.268,0.0295,0.47,-0.0203,-0.138,-0.419,-0.0942,0.291
CCCCO[C@H]1C[C@H]2C(I)=C[C@@H]1C(=O)[C@]21CO1,1.08,-0.37,-0.529,-0.26 (inactive),0.104,-0.487,0.0707,0.127,0.668,0.173,-0.977,-2.7,0.312,-0.331,-0.502,-0.0735,-0.0866,0.0327,-0.243,-0.0708
CC(C)[Si](C#CCCCC#N)(O[C@H](c1ccccc1)c1cn([C@H](CO)Cc2ccccc2)nn1)C(C)C,0.726,-0.151,0.138,-0.401 (inactive),0.61,0.709,0.52,1.36,0.598,0.0469,0.385,-1.33,0.36,1.11,0.295,-0.0459,-0.0793,0.0392,0.222,0.559
Cc1cc(C)cc(N2C(=O)CSC2c2cccc([N+](=O)[O-])c2)c1 (stereo not given),1.13,0.94,0.398,1.07 (inactive),1.15,1.29,0.279,1.35,0.905,-0.639,0.0826,-1.26,0.571,1.6,0.463,0.0873,0.0815,0.0373,0.516,1.7
CCCCCCCCCCC(O)C1C=CC2C(=O)N(C)C(=O)C2N1Nc1ccc([N+](=O)[O-])cc1[N+](=O)[O-] (stereo not given),0.781,0.899,0.905,1.62 (inactive),0.141,0.461,-0.497,0.323,-0.57,0.894,1.38,-1.06,-0.323,1.62,1.05,0.0308,0.151,0.441,1.83,1.18
Cc1ccc(S[C@]2(C(=O)O)CC(=O)N(Cc3cc(C(F)(F)F)cc(C(F)(F)F)c3)[C@@H]2c2ccc(CO)cc2)cc1,1.2,0.326,1.14,-0.262 (inactive),-1.65,-1.03,-1.89,-1.92,-2.26,-0.131,-0.0234,-0.0295,-2.28,-0.743,0.168,-0.226,-0.0483,-0.0733,-0.155,-0.876
COc1ccc(-c2cc3c(c(CCc4ccccc4)n2)[Si](C(C)C)(C(C)C)OC3)cn1,-0.311,-0.128,-0.185,-0.0496 (inactive),-0.121,-0.926,0.168,0.282,0.0275,0.529,-0.681,-0.42,0.209,-0.113,0.151,-0.15,-0.147,-0.115,-0.0389,0.104
COC(=O)[C@@]1(Cc2ccccc2)[C@H]2c3cc(C(=O)N(C)C)n(Cc4c(CO)[nH]cc(C)c4=O)c3C[C@H]2CN1C(=O)c1ccccc1,0.42,0.183,0.528,1.06 (inactive),0.422,-0.0088,-0.0555,-0.237,-0.296,1.1,-0.0355,-0.898,-0.0086,0.278,0.0907,0.108,0.061,1.05,0.37,0.218
